Compounds without any hit were thinned out: in the full panel of roughly 83,000, 20% have a hit.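 How to read the values: 0–100, growth inhibition (40 = 60% inhibited); 0, no net growth; -100 to 0, cell death (-40 = 40% of starting cells died; -100 = all dead).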 A number with no mark means an inactive call. Active and inactive are the calls of the source.
Test system: IGROV1 ovarian
Assay: NCI-60 one-dose screen, 48 h (100 = growth as untreated, 0 = no growth, -100 = all killed)
Details: 10 µM unless noted
Description: Growth inhibition of the IGROV1 human tumor cell line is measured as a screen for anti-cancer activity. Cells are grown in 96 well plates and exposed to the test compound for 48 hours. Compounds are tested at a single concentration, which is 10^-5 M for most compounds. The reported endpoint is percent growth (GI% or GIPRCNT), where numbers from 0 - 100% represent growth inhibition, and numbers from -100% - 0 represent cell death. For example, a value of 40 represents 60% growth inhibition. A value of 0 means no net growth occurred over the course of the experiment. A value of -40 indicates 40% of cells at the beginning of the experiment died by the end of the experiment. A value of -100 means all cells are dead at the end of the experiment.
NCI-60 Human Tumor Cell Lines Screen was performed using the standard one-dose NCI protocol, which is described in more detail at https://dtp.cancer.gov/discovery_development/nci-60/default.htm.
Compounds with GIPRCNT values below 10 were considered active. Activity score was based on GIPRCNT using the following formula: […]
Score is 0 for GIPRCNT values of 100 or above, 50 for GIPRCNT values of 0, and 100 for GIPRCNT values of -100.

Compound | growth
C=C1C(=O)O[C@H]2[C@H]1CC/C(C=Nc1ccc(C(F)(F)F)cc1N)=C\CC[C@@]1(C)O[C@@H]21 | 27.7%
CCCCn1c(-c2ccc(C(=O)O/N=C(\N)c3ccc4ccccc4c3)cc2)nc(-c2ccccc2)c1-c1ccccc1 | -61.9% (active)
O=C1C=C(OCC=C(Cl)Cl)C(=O)c2ccccc21 | 75.6%
CNc1ccc(-c2cc(=O)oc3ccc(Cl)cc23)cc1 | 50.1%
Cc1ccc(OC(=O)c2ccc(Cl)cc2)cc1 | 116%
Cc1nn(-c2cc(=O)[nH]c3ccc(Cl)cc23)c(N)c1C#N | 73.1%
Cc1cc(C)nc(SC2=C(Nc3ccc(C)c(Cl)c3)C(=O)N(Cc3ccccc3)C2=O)n1 | 45.1% [30 µM]
Cc1cc2c3ccccc3ccc2[n+]2ccccc12 | 34%
O=C(COc1cccc(/C=C2\CSc3ccccc3C2=O)c1)Nc1nccs1 | -52.2% (active)
COc1ccc(/C=N/C2=C(C#N)C(c3ccc(N(C)C)cc3)c3ccc4ccccc4c3O2)cc1 (stereo not given) | 39.5%
COc1cccc2c1C(=O)c1c(O)c3c(c(O)c1C2=O)C[C@](O)(C(=O)CO)C[C@H]3O[C@@H]1C[C@@H](NC(=O)CCCN(C)C2(c3ccc(F)cc3)CC3CCC2C3)[C@H](O)[C@@H](C)O1 (stereo not given in full) | 55.2%
COc1ccc(/C=C/C(=O)c2cc(O)ccc2O)cc1 | 83.4%
Cn1nc(N)c2cc([C@@H]3Nc4ccc5[nH]ncc5c4[C@H]4C5CCC(C5)[C@@H]34)ccc21 (stereo not given in full) | 27.3%
COc1cccc(/C=C2\Oc3cc(OCCN4CCCC4)ccc3C2=O)c1 | 98.6%
CCCc1cc(=O)n2c(C(=O)Nc3cccc(C(=O)OCC)c3)c(C(=O)Nc3ccc(F)cc3)sc2n1 | 42.2% [30 µM]
COc1ccc(C2C(C#N)=C(N)Oc3n[nH]c(-c4cccs4)c32)cc1I (stereo not given) | 91.2%
O=c1c2c3c(sc2nc(N/N=C/c2cn(-c4ccccc4)nc2-c2ccc(Cl)cc2)n1Cc1ccccc1)CCCC3 | 92.4%
COc1cc2c(cc1-c1c(C)noc1C)ncc1nc(C3CCCC3)n([C@H](C)COC(F)F)c12 | 42.1%
CCOC(=O)c1sc2nc(-c3cccc(O)c3)nc(N3CCOCC3)c2c1C | 16.9%
COc1ccc(O)c(N=Nc2nccs2)c1 | 70.2%

Compound | growth
CC1=C[C@H]2c3c(c(O)c(O)c4oc5cc(O)ccc5c(=O)c34)[C@H](c3cc(O)c(O)c4oc5cc(O)ccc5c(=O)c34)[C@H]2C(C)(C)C1 | 21.4%
COc1ccc(-c2nc3ccc(-c4nc5ccc(N6CCN(c7ccc(F)cc7)CC6)cc5[nH]4)cc3[nH]2)cc1OC | 72.8%
CC(C)C[C@@H](NC(=O)[C@@H](Cc1ccccc1)NC(=O)c1cnccn1)B1Oc2ccc(C[C@H](NC(=O)[C@H](Cc3ccc4c(c3)OB([C@@H](CC(C)C)NC(=O)[C@@H](Cc3ccccc3)NC(=O)c3cnccn3)O4)NC(=O)[C@@H](N)CC3CCC4OB([C@@H](CC(C)C)NC(=O)[C@@H](CC5CCCCC5)NC(=O)C5CNCCN5)OC4C3)C(=O)NCCCC[C@@H]3NC(=O)[C@@H](Cc4ccccc4)NC(=O)[C@H](CC(=O)O)NC(=O)CNC(=O)[C@H](CCCNC(=N)N)NC3=O)cc2O1 (stereo not given in full) | -8.65% (active)
COc1ccc(S(=O)(=O)N2CC3(COC3)C2)cc1NC(=O)c1[nH]c(C)c2c1CCCCC2=O | 44%
O=[N+]([O-])c1ccccc1/C=N\NC(=S)N/N=C/c1ccccc1[N+](=O)[O-] | 15%
COc1ccc2c(c1)C(=O)/C(=C/c1cccnc1)CC2 | 101%
O=C(N/N=C/c1c[nH]c2ccccc12)c1cc(-c2ccccc2)on1 | 87.2%
Cn1cc(C(=O)c2nc(-c3c[nH]c4ccc(Br)cc34)no2)c2cc(F)ccc21 | 61.3%
CN1CCN(c2nc(NCCCCNc3ccnc4cc(Cl)ccc34)c3ccccc3n2)CC1 | 78.2%
CC[C@]1(O)C[C@@H]2CN(CCc3c([nH]c4ccccc34)[C@@](C(=O)OC)(c3cc4c(cc3OC)N(C)[C@H]3[C@@](O)(C(N)=O)[C@H](O)[C@]5(CC)[C@@H]6C[C@@H]6CN6CC[C@]43[C@@H]65)C2)C1 | 36.5%
c1ccc(CCNc2ncnc3[nH]ncc23)cc1 | 83.5%
CC1C(/C=N/Nc2ccccc2)C(C#N)(C#N)C1(C#N)C#N (stereo not given) | 56.3%
Clc1ccc2c(NCCCCNc3nc(N4CCOCC4)nc4ccccc34)ccnc2c1 | 44.9%
FC(F)(F)c1ccc(-c2cn3nc(-c4c[nH]c5ccc(Br)cc45)sc3n2)cc1 | 73.2%
O=Nc1c(O)c(Cl)cc2ccccc12 | 59.1%
CC(=O)c1cc2c(N)c(C(=O)Nc3ccccc3)sc2nc1C | 83.9%
COc1cc(-c2nn(-c3ccc(Br)cc3)cc2C(=O)O)ccc1O | 91.2%
NC(=NCCCOc1ccc(Cl)cc1)Nc1ccc(Cl)cc1 | 8.71% (active)
CN(C)CCCNc1c2ccccc2nc2ccccc12 | 97.5%
COc1ccc(-n2nc(C)c3c(Nc4ccc(NC(=O)Nc5cc(C(F)(F)F)ccc5F)cc4)ncnc32)cc1 | 39.2%
